“And” between values parts separate entries of the source, which are not always exact repeats. Equal entries are not always repeated. Records with an inconclusive call do not appear. The source made the active and inactive calls. The call rests on the fitted dose curve; in most records, active means well fitted curve in the direction sought with a large enough effect; inconclusive means small, poorly fitted or top-dose-only effect, or another doubt; inactive means no such curve, though single readings can be large; an effect the other way counts as inactive or inconclusive.

In PubChem BioAssay (NCATS) one finds Potency and IC50 (viability decrease) data, which are given here for 17 molecules.

Assay [1] can be described thus: qHTS Screen of the MIPE 4.0 Collection Against Ewings Sarcoma (RDES) (AID 1259252). Further: nearly all actives have a fitted effect of over 35% in size. Further: potency means the concentration at half of the fitted maximal effect. Put shortly: (§1)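 Dose series incubated 48 h with cells in RPMI plus 5% FBS, glutamine and penicillin/streptomycin; cell viability then quantified via CellTiter-Glo.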
Background: Quantitative high-throughput screening tests each substance at several concentrations.

Assay [2] can be described thus: qHTS Screen of the MIPE 4.0 Collection Against Ewings Sarcoma (TC71) (AID 1259253). Further: nearly all actives have a fitted effect of over 40% in size. Further: potency means the concentration at half of the fitted maximal effect. Put shortly: as §1
Assay [3] in a line: qHTS Screen of the MIPE 4.0 Collection Against Ewings Sarcoma (EW8) (AID 1259255). Further: nearly all actives have a fitted effect of over 35% in size. Further: potency means the concentration at half of the fitted maximal effect. A digest of the protocol:
as §1

The nature of assay [4]: qHTS Screen of the MIPE 4.0 Collection Against Ewings Sarcoma (TC32) (AID 1259256). Further: nearly all actives have a fitted effect of over 45% in size. Further: potency means the concentration at half of the fitted maximal effect. Put shortly: as §1
A short description of assay [5]: P-glycoprotein substrates identified in KB-3-1 adenocarcinoma cell line, qHTS therapeutic library screen (AID 1346986). Further: nearly all actives have a fitted effect of over 60% in size.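 Further: potency means the concentration at half of the fitted maximal effect; potency is for cytotoxicity meaning loss of cell viability.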 Put shortly:
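Viability by CellTiter-Glo after 72 h compound exposure at 37 degree C, 5% CO2. Cytotoxic call: curve class -1.1 to -2.4, maximum response >50%, AC50 < 10 uM, compared across KB-3-1 and P-gp-overexpressing KB-8-5-11.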

Assay [6] in a line: NS1 protein of Zika virus - qHTS assay to identify small molecule inhibitors in human HEK 293 cells (AID 1347053). Further: nearly all actives have a fitted effect of over 55% in size. Further: potency means the concentration at half of the fitted maximal effect. Put shortly: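 TR-FRET signal from two anti-ZIKV NS1 antibodies quantified NS1 in HEK 293 cells 24 h after MR766 infection at MOI = 0.5; compounds were added 1 h before virus. Uninfected cells and infected cells defined the NS1 normalization range.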
Assay [7] in a line: Identifying Small Molecule Inhibitors of Pancreatic Cancer Stem Cells (A278, Adherent) (AID 1259361).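 Further: viability read after 48 h compound exposure; nearly all actives have a fitted effect of over 35% in size.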 Put shortly: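 Endpoint: ATP-based luminescence, 48 h drug exposure. Bortezomib at 9.2 uM final as full-kill control; DMSO vehicle as negative control; activity normalized between vehicle and cell-free wells.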
Assay [8] in a line: P-glycoprotein substrates identified in KB-8-5-11 adenocarcinoma cell line, qHTS therapeutic library screen (AID 1346987). Further: nearly all actives have a fitted effect of over 65% in size. Further: potency means the concentration at half of the fitted maximal effect. Put shortly:
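Human cervical adenocarcinoma KB-8-5-11 cells, selected in colchicine to over-express P-gp and assayed without it, were exposed for 72 h to titrated compounds. An ATP-based luminescent viability signal gave AC50.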

As to `O=C(Nc1nc2cccc(-c3ccc(CN4CCS(=O)(=O)CC4)cc3)n2n1)C1CC1`, the Potency in assay [1] is 16.6 µM (active); in assay [2], 9.35 µM (active); in assay [3] it was 9.35 µM (active); in assay [4], 8.33 µM (active); in assay [5], 20.6 µM (active). The Potency entry in assay [6] is “inactive”.
Turning to `Fc1cc(-c2cccc3ncc(-c4cnn(C5CCNCC5)c4)nc23)cc(F)c1CN1CCOCC1`, the Potency in assay [1] was 20.9 µM (active); in assay [2], 20.9 µM (active); in assay [3], 20.9 µM (active); in assay [4], 18.7 µM (active); in assay [6], 20.9 µM (active). For the same molecule, the IC50 (viability decrease) in assay [7] was 20.9 µM (active).
For `Nc1nc(NCCNc2ncc(-n3ccnc3)c(-c3ccc(Cl)cc3Cl)n2)ccc1[N+](=O)[O-]`, the Potency was 0.833 µM (active) in assay [1] and 9.35 µM (active) in assay [4]. The Potency result in assay [2], in assay [3], in assay [5], in assay [8] and in assay [6] was “inactive” in each case.
Turning to `CCCCCCCCCC(=O)N[C@@H](Cc1c[nH]c2ccccc12)C(=O)N[C@H](CC(N)=O)C(=O)N[C@@H](CC(=O)O)C(=O)N[C@@H]1C(=O)NCC(=O)N[C@@H](CCCN)C(=O)N[C@@H](CC(=O)O)C(=O)N[C@H](C)C(=O)N[C@@H](CC(=O)O)C(=O)NCC(=O)N[C@H](CO)C(=O)N[C@@H]([C@@H](C)CC(=O)O)C(=O)N[C@@H](CC(=O)c2ccccc2N)C(=O)O[C@@H]1C`, the Potency entry in assay [1], in assay [2], in assay [3], in assay [4], in assay [5] and in assay [8] was “inactive” each time. Also, the Potency entry in assay [6] is “inactive”.
Take `Nc1nccc(Oc2ccc(NC(=O)c3c[nH]cc(-c4ccc(F)cc4)c3=O)cc2F)c1Cl`: the Potency in assay [1] was 1.66 µM (active); in assay [2], 2.96 µM (active); in assay [3], 0.743 µM (active); in assay [4] it was 2.64 µM (active); in assay [8], 23.5 µM (active) and 16.4 µM (active). Besides, the IC50 (viability decrease) in assay [7] was 23.5 µM (active). Moreover, the Potency result in assay [6] is “inactive”.
As to `CN(C)c1nc(Cc2ccc(NC(=O)c3ccc4ccccc4c3)cc2)nc(Cl)c1CC(=O)O`, the Potency entry in assay [1], in assay [2], in assay [3], in assay [4], in assay [5] and in assay [8] was “inactive” throughout. For the same molecule, in assay [6], the Potency result is “inactive”.
As for `CS(=O)(=O)N1CCN(Cc2cc3nc(-c4cccc5[nH]ncc45)nc(N4CCOCC4)c3s2)CC1`, the Potency in assay [1] is 1.18 µM (active); in assay [2] it was 5.9 µM (active); in assay [3], 1.66 µM (active); in assay [4], 0.418 µM (active); in assay [6], 4.69 µM (active). For the same molecule, in assay [7], the IC50 (viability decrease) was 0.372 µM (active).
Turning to `Clc1cccc(-c2nnnn2Cc2cccnc2)c1Cl`, the Potency result in assay [1], in assay [2], in assay [3], in assay [4], in assay [5] and in assay [8] was “inactive” each time. Moreover, in assay [6], the Potency entry was “inactive”.
Take `O=C(Nc1cn[nH]c1-c1nc2ccc(CN3CCOCC3)cc2[nH]1)NC1CC1`: the Potency is 3.72 µM (active) in assay [1]; 7.43 µM (active) in assay [2]; 0.0332 µM (active) in assay [3]; 0.0662 µM (active) in assay [4]; 1.16 µM (active) in assay [5]; 9.35 µM (active) in assay [6]. Moreover, the Potency entry in assay [8] is “inactive”.
Turning to `CCOc1ccccc1OCCNC(C)Cc1ccc(OC)c(S(N)(=O)=O)c1` (stereo not drawn), the Potency result in assay [1], in assay [2], in assay [3], in assay [4], in assay [5] and in assay [8] was “inactive” throughout. The Potency entry in assay [6] is “inactive”.
`CCCCc1nc2cc(C=CC(=O)NO)ccc2n1CCN(CC)CC`: the Potency in assay [1] is 0.187 µM (active); in assay [2], 0.372 µM (active); in assay [3], 0.469 µM (active); in assay [4], 0.0935 µM (active); in assay [8] it was 7.43 µM (active). In addition, the IC50 (viability decrease) in assay [7] is 1.18 µM (active). The Potency result in assay [6] was “inactive”.
Consider `CS(=O)(=O)c1ccc(-c2cnc(N)c(C(=O)Nc3ccccc3)n2)cc1`, for which the Potency result in assay [1], in assay [5], in assay [8] and in assay [6] was “inactive” throughout. Besides, the Potency in assay [2] was 10.5 µM (active); in assay [3], 13.2 µM (active); in assay [4], 4.18 µM (active).
Regarding `CNC(=O)c1ccc(N2C(=S)N(c3cnc(C#N)c(C(F)(F)F)c3)C(=O)C23CCC3)cc1F`, the Potency in assay [1] is 1.18 µM (active); in assay [2], 2.96 µM (active); in assay [3], 8.33 µM (active); in assay [4], 8.33 µM (active). The Potency entry in assay [5], in assay [8] and in assay [6] was “inactive” in each case.
On to `c1nc2nc(Nc3ccc(N4CCOCC4)cc3)nc(NC3CCCCC3)c2[nH]1`, for which the Potency in assay [1] is 14.8 µM (active); in assay [2], 2.64 µM (active); in assay [3] it was 2.35 µM (active); in assay [4] it was 1.87 µM (active); in assay [5] it was 1.3 µM (active); in assay [8], 5.26 µM (active) and 632 nM (active) and 1.16 µM (active).
Regarding `CCNC(=O)Nc1ccc2ncc(Nc3ccc(C)cc3)nc2n1`, the Potency in assay [1] was 0.332 µM (active); in assay [2] it was 2.96 µM (active); in assay [3], 2.96 µM (active); in assay [4], 1.32 µM (active). Also, the Potency result in assay [5], in assay [8] and in assay [6] was “inactive” in each case.
Turning to `O=C(c1cncc(Br)c1)N1CCC(N2CCCC2)CC1`, the Potency result in assay [1], in assay [2], in assay [3], in assay [4], in assay [5] and in assay [8] was “inactive” in each case.
As for `O=C(O)c1ccc2cc(-c3ccc(O)c(C45CC6CC(CC(C6)C4)C5)c3)ccc2c1`, the Potency is 1.32 µM (active) in assay [1]; 0.59 µM (active) in assay [2]; 1.66 µM (active) in assay [3]; 0.372 µM (active) in assay [4]; 0.59 µM (active) in assay [6]. For the same molecule, the IC50 (viability decrease) in assay [7] was 0.935 µM (active).
